PGC1a acetyl inh: PGC1a acetylation modulation, inhibitor mode; U2OS PGC1a acetylation, AlphaScreen anti-acetyl-lysine; with virally co-expressed GCN5 acetyltransferase; inhibition, % at 15.6 µM; 350,000 compounds, 0.17% hits;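 active = every replicate shows inhibition of at least 40%; inconclusive = mean inhibition at least 40% but some replicate below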
ERAP1 HTS inh: ERAP1 (human) enzyme inhibition; inhibition, % at 10.7 µM; recombinant ERAP1, Leu-AMC fluorescence, 60 min; 340,000 compounds, 0.15% hits; Q9NZ08;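 active = mean replicate inhibition of at least 30%, or all replicates individually reaching that 30% level; inactive = mean below 30% and not every replicate reaching it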
Target sequence (Q9NZ08 whole entry, looked up): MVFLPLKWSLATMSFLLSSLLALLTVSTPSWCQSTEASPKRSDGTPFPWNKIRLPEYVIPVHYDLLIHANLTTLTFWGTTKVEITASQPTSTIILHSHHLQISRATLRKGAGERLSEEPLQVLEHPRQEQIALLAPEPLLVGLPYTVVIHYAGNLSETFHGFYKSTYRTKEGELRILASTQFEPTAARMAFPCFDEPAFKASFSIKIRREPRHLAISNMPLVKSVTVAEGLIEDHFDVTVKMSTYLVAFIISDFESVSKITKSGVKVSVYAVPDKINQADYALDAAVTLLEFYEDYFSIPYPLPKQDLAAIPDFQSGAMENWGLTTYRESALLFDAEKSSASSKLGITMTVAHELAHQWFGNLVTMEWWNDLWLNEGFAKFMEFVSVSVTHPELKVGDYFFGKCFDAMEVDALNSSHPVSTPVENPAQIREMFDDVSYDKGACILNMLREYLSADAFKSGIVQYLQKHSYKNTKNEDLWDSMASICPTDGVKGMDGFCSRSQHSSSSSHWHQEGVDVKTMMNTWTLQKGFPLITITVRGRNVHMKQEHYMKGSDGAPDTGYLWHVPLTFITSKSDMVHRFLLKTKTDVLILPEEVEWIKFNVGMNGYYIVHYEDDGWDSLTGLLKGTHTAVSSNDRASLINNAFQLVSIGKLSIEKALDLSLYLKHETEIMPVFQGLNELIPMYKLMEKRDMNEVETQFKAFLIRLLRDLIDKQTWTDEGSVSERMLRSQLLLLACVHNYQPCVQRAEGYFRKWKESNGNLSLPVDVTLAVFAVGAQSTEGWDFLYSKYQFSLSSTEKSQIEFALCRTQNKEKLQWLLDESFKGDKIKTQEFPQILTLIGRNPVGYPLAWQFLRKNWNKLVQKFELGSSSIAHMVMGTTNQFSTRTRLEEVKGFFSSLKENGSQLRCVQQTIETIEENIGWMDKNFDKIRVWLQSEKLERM
GSIS activator: GLuc luminescence reporter in INS-1E cells, primary screen for activators of glucose-dependent secretion of insulin. INS-1E GLuc reporter insulin secretion, 2-3 h. activation, % at 16.6 µM. 370,000 compounds, 0.61% hits. AID 743287;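 active = lowest replicate activation of at least 40%, so every replicate reaches that level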
DENV2 CPE rescue: DENV2-induced cell death inhibition | DENV2-infected cells, cytopathic effect rescue, plate reader | CPE inhibition, % at 9.99 µM | 350,000 compounds, 1.7% hits; in the data active = CPE inhibition above about 20%, passing the limit was not always enough; inconclusive = no clear call, values can overlap the other calls; tested in BHK-21 cells
Ecoli rRNA inh: inhibits bacterial ribosomal RNA function over humanized ribosomes. 350,000 compounds, 1.6% hits. E. coli WT GFP vs humanized-ribosome RFP mutants, fluorescence, 24 h; hits give low values; DMSO median 0, no signal -100. GFP signal change (wild-type ribosome), % (test concentration not listed);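 active = significant combined selectivity score with lowered wild-type GFP, culture density cut under 30%, mutant RFP and density less affected; inactive = any of these conditions unmet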
CaV13 ICDI inh: Primary screen for inhibitors of IQ motif and Ca2+-dependent inactivation inhibitor domain binding in CACNA1D, Förster resonance energy transfer in living cells, …. HEK cells, CFP/YFP FRET ICDI-IQ, plate reader, 10 min; percent FRET-ratio fall versus neutral wells. 340,000 compounds, 0.098% hits. inhibition, % at 12.3 µM;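 active = mean replicate inhibition of at least 30% and at least 1% of replicates passing that level; inconclusive = only one of the two criteria is met; inactive = neither criterion is met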
Hits are given with their value; 0 = inactive; ? = inconclusive; - = no result shown. Only some compounds are listed: those with a hit (about 3.2% of all), similar ones and a draw of the others.

SMILES | PGC1a acetyl inh | ERAP1 HTS inh | GSIS activator | DENV2 CPE rescue | Ecoli rRNA inh | CaV13 ICDI inh
O=C(CSc1nc2ccc(Cl)cc2[nH]1)c1cccs1 | - | 0 | 0 | 0 | -25 | 0
c1ccc(CNc2nc(-c3cccnc3)nc3ccccc23)cc1 | 0 | 0 | 0 | 0 | 0 | 0
O=C(c1cc(-c2ccccc2)n[nH]1)N1CCN(S(=O)(=O)c2ccccc2)CC1 | 0 | 0 | 0 | 43.0 | 0 | 0
OC[C@@H]1[C@@H](c2ccc(-c3ccccc3F)cc2)[C@H]2CN(Cc3cncnc3)CCCCN12 | 0 | 0 | 0 | 68.3 | 0 | -
O=C(Nc1ccc(F)cc1)C1CCCN(S(=O)(=O)c2ccc3[nH]c(=O)ccc3c2)C1 (stereo not given) | 0 | 0 | 0 | 115 | 0 | 0
Cc1ccc(CN(CC(=O)N/N=C/c2ccccc2[N+](=O)[O-])S(=O)(=O)c2ccc(C)cc2)cc1 | 0 | - | - | - | - | 0
Cc1ccc(C(=O)N2CCN(c3ccc(NC(=O)c4cc(C)cc(C)c4)cc3)CC2)cc1 | 0 | 0 | 0 | 0 | 0 | 0
O=C(C[C@H]1C[C@H]2c3cc(NC(=O)c4ccc5c(c4)OCO5)ccc3O[C@H]2[C@@H](CO)O1)NCC1CC1 | 0 | 0 | 0 | 0 | 0 | -
CCN1C(=O)c2ccccc2Sc2ccc(C(=O)O)cc21 | 0 | 0 | 0 | 0 | 0 | 0
CCNC(=O)C[C@H]1CC[C@H]2[C@@H](COc3ccc(NC(=O)Nc4ccc(F)cc4)cc3C(=O)N2C)O1 | 0 | 0 | - | 0 | - | -
C=CCn1c(=N)c(C#N)cc2c(=O)n3ccccc3nc21 | 0 | - | - | - | - | 33
CCN(CCC(=O)O)c1ccccc1 | 0 | - | 63 | - | - | 0
CCNC(=O)C[C@@H]1CC[C@@H]2[C@H](COc3ccc(NC(=O)c4ccc(C(F)(F)F)cc4)cc3C(=O)N2C)O1 | 0 | 0 | 0 | 0 | 0 | -
Cc1ccccc1C(=O)Nc1ccc(C(=O)N/N=C/c2ccc(O)c(Br)c2)cc1 | - | 0 | 0 | 0 | -19 | 0
C[C@H](CO)N1C[C@H](C)[C@@H](CN(C)Cc2cccnc2)Oc2cc(-c3ccccc3F)ccc2S1(=O)=O | 0 | - | 0 | 46.1 | 0 | -
CC(C)c1cc(NCCOCCO)n2c(nc3ccccc32)c1C#N | - | 0 | 52 | 0 | 0 | 0
C[C@@H]1CN([C@@H](C)CO)C(=O)c2cc(NS(=O)(=O)c3cccs3)ccc2O[C@@H](C)CCCCO[C@H]1CN(C)S(=O)(=O)c1cn(C)cn1 | 0 | 0 | 0 | 31 | 0 | -
O=C(CN1C(=O)NC2(CCc3ccccc32)C1=O)c1ccc(Br)cc1 (stereo not given) | 0 | 0 | 0 | 0 | 0 | 0
COc1cc(CN2CC3(CN(C(=O)NC(C)C)C3)c3c(n(C)c4cc(OC)ccc34)[C@@H]2CO)cc(OC)c1 | - | 0 | 0 | 0 | 0 | -
O=C(NNC(=O)C12CC3CC(CC(C3)C1)C2)c1cccc([N+](=O)[O-])c1 | 0 | 0 | 0 | 20 | 0 | 0
O=C(CSC(=S)N1CCOCC1)Nc1ncc2c(n1)CC(c1ccco1)CC2=O (stereo not given) | - | 0 | - | 30 | 0 | 0
O=C(NCc1ccccc1)c1csc(-c2cccnc2)n1 | - | 0 | 0 | 0 | -37 | 0
C[C@H]1CN([C@@H](C)CO)C(=O)Cc2cc(NC(=O)Nc3cccc4ccccc34)ccc2O[C@@H]1CN(C)Cc1ccc(C(=O)Nc2ccccc2N)cc1 | 0 | 0 | 0 | 38 | 0 | -
O=C(NCc1ccccc1Cl)[C@@H]1[C@@H](CO)[C@@H]2Cn3c(cccc3=O)[C@@H]2N1C(=O)C1CCCC1 | - | 0 | 0 | 0 | 0 | -
CO[C@H]1CN(C)C(=O)c2cc(NC(C)=O)ccc2OC[C@H](C)N(Cc2nccs2)C[C@@H]1C | 0 | 0 | 0 | 32 | 0 | -
SMILES | PGC1a acetyl inh | ERAP1 HTS inh | GSIS activator | DENV2 CPE rescue | Ecoli rRNA inh | CaV13 ICDI inh
O=C(NCC[C@H]1CC[C@H](NC(=O)C2CCC2)[C@@H](CO)O1)Nc1ccc(Cl)cc1 | 0 | 0 | 0 | 0 | 0 | -
COc1cccc(CN2CCCCN3[C@H](CO)[C@@H](c4ccc(C#Cc5cccnc5)cc4)[C@@H]3C2)c1 | 0 | 0 | 0 | 0 | 0 | -
CCCNC(=O)[C@H]1[C@H](CO)[C@H]2Cn3c(ccc(-c4ccccc4OC)c3=O)[C@H]2N1C(=O)CC | - | 0 | 0 | 0 | 0 | -
O=C(C[C@@H]1C=C[C@H](NC(=O)C2CC2)[C@H](CO)O1)Nc1ccccc1 | 0 | 0 | 0 | ? | 0 | -
Clc1ccc(-c2cn(-c3ccc(Cl)cc3)c3[n+]2CCCCC3)cc1 | - | 0 | 0 | 0 | -46 | 0
CC=Cc1ccc2n(c1=O)C[C@@H]1[C@@H](CO)[C@H](C(=O)Nc3ccccc3)[C@H]2N1C(=O)CC (mixture of isomers) | - | 0 | 0 | 0 | 0 | -
O=C(C1CCCC1)N1[C@@H]2CNc3ccccc3[C@@H]2[C@@H]1CO | 0 | - | - | - | - | -
CC=Cc1ccc2n(c1=O)C[C@H]1[C@H](CO)[C@@H](C(=O)NCCC)N(CC3CCCC3)[C@@H]21 (mixture of isomers) | 0 | 0 | 0 | 0 | 0 | -
CSCCC(NS(=O)(=O)c1cccs1)C(=O)NCc1ccccc1 (stereo not given) | - | 0 | 0 | 35.7 | 0 | 0
Cn1cccc1-c1cc(C(=O)N/N=C/c2ccc(F)cc2)[nH]n1 | 0 | 0 | 0 | 0 | 0 | 0
NS(=O)(=O)c1ccc(CCNc2nc3c(-c4cccc(F)c4)nnn3c3ccccc23)cc1 | 0 | - | 59.1 | - | - | 0
CN1[C@H](C(=O)NC2CCCCC2)[C@@H](CO)[C@@H]2Cn3c(ccc(/C=C/c4ccccc4)c3=O)[C@@H]21 | - | 0 | 0 | 0 | 0 | -
CCc1ccc(/C=C2/SC(N3CCOCC3)=NC2=O)cc1 | 0 | 0 | 0 | 0 | -19 | 0
CCOC(=O)Nc1sc(C)c(C)c1C(=O)OCC | - | 0 | 0 | 0 | -19.9 | 0
O=C(C[C@@H]1CC[C@H]2[C@@H](COC[C@H](O)CN2Cc2ccccc2)O1)N[C@@H]1CCN(Cc2ccccc2)C1 | 0 | 0 | 0 | 38.6 | 0 | -
CCC(=O)Nc1ccc2c(c1)C(=O)N(C)C[C@H](OC)[C@H](C)CN(C(=O)CN(C)C)[C@H](C)CO2 | 0 | - | 0 | - | 0 | -
CN1C(=O)c2cc(NC(=O)C3CCCC3)ccc2OC[C@H]2O[C@H](CC(=O)NCCc3ccncc3)CC[C@@H]21 | 0 | 0 | 0 | 28.6 | 0 | -
O=C(c1cnn(C(=O)c2ccco2)c1)c1cc(F)ccc1O | 0 | 0 | 0 | 0 | 0 | 0
CC(OC(=O)C1COc2ccccc2O1)C(=O)c1ccccc1 (stereo not given) | 0 | 0 | 48.4 | 0 | 0 | 0
CC(=O)N(C)C[C@H]1OCc2ccccc2-c2c(n(C)c3ccccc23)C(=O)N([C@H](C)CO)C[C@H]1C | 0 | 0 | 0 | 34 | 0 | -
CCN(C[C@H]1N[C@@](C)(C(=O)OC)[C@H]2C(=O)N(C)C(=O)[C@@H]12)C(=O)Nc1ccc(F)cc1 | - | 0 | 0 | 0 | 0 | 0
